The source made the active and inactive calls. No rule for the calls is given here.
The compounds below were run against Protein kinase 7 (PK7), Plasmodium falciparum 3D7 (PF3D7_0213400) (UniProt Q7YTF7) (assay: inhibition of Plasmodium PK7 catalytic activity – biochemical, TCAMS antimalarial set, Kinase-Glo luminescence (AID 1159587)). Settings: recombinant PfPK7, Kinase-Glo ATP depletion luminescence.
Chain of Protein kinase 7 (PK7), Plasmodium falciparum 3D7 (PF3D7_0213400) (Q7YTF7 1-343): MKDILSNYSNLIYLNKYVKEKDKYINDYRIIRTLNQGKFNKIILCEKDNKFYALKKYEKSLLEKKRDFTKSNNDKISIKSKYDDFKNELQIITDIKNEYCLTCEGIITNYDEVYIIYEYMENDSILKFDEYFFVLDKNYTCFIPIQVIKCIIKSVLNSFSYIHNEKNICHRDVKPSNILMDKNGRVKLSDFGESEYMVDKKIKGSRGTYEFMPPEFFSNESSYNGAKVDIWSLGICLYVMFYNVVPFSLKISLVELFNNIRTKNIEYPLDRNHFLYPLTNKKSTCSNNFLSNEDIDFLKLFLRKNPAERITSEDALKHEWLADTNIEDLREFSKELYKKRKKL

outcome, inactive:
COc1cc(NC(=O)c2sc(-c3ccc(Cl)cc3)cc2NC(=O)c2ccncc2)ccc1OCCN1CCCC1
Cc1cc(NN=Cc2ccccc2Cl)c2ccccc2n1
Cc1cc(NN=Cc2ccc([N+](=O)[O-])cc2)c2ccc(F)cc2n1
COc1ccc(C(=O)N2CCc3cc4nccc(N5CCN6CCC[C@H]6C5)c4cc32)cc1
O=C(Nc1cccc(-c2ccc(-c3nc4ccc(F)cc4[nH]3)cc2)c1)Nc1ccc(Cl)c(Cl)c1
Cc1ccc(Cn2ncc(NC3CCNCC3)c(Cl)c2=O)cc1NC(=O)Nc1ccc(-c2ccccc2)cc1
CCCCNS(=O)(=O)c1ccc(NC(=O)c2cc([N+](=O)[O-])ccc2Cl)cc1
CCNc1cc(C)nc(Nc2ccc(NC(=O)C3CCCC3)cc2)n1
COc1ccc(-n2nc(C(=O)NCCC3=CCCCC3)c3ccccc3c2=O)cc1
O=C(NCC1CCN(Cc2ccsc2)C1)c1cc(-c2cccc(C(F)(F)F)c2)cs1 (stereo unspecified)
COc1cc(NC(=O)/C=C/c2cccc3cc[nH]c23)ccc1OCCN(C(C)C)C(C)C
C=CCOC(=O)O[C@@H]1[C@@H](OC(=O)OCC=C)[C@@H](OC)O[C@H](COC(c2ccccc2)(c2ccccc2)c2ccccc2)[C@H]1OC(=O)OCC=C
O=C(Nc1cccnc1)c1cn(-c2ccccc2)nc1-c1cccs1
O=C(CN1CCCC1)Nc1cccc(C(=O)Nc2cccc(C(F)(F)F)c2)c1
O=S(=O)(Nc1cccc(CCN2CCC(N3CCCCC3)CC2)c1)c1cccc(C(F)(F)F)c1
Cc1cc(Cl)ccc1OC(C)C(=O)N1CCc2ccccc21 (stereo unspecified)
COc1cc2nc(N(C)Cc3cccc(I)c3)nc(N)c2cc1OC
O=C(Nc1cccc(OC2CCN(Cc3ccsc3)CC2)c1)c1ccc(C(F)(F)F)cc1
CC(C)CCN(Cc1cncn1Cc1ccccc1F)C(=O)c1cncc(-c2ccccc2)c1
Clc1nc2ccccn2c1C=Cc1ccc2ccccc2n1
COc1ccc(-c2cc(Nc3nc(-c4cccc(Cl)c4)nc4ccccc34)ccn2)cc1
COc1ccc(NC(=O)/C=C/c2ccccc2Cl)cc1OCCN1CCC(N2CCCC2)CC1
O=C(Nc1cccc(-c2cccc(-c3nc4ccccc4[nH]3)c2)c1)Nc1ccc(Cl)c(Cl)c1
CCNC(=O)c1ccc(-n2nc(C)cc2-c2ccccc2)cc1
CCN(CC)C(=NCCCCCCN=C(NC(N)=NCc1ccc(Cl)cc1)N(CC)CC)NC(N)=NCc1ccc(Cl)cc1
O=C(/C=C/c1ccc(Cl)c(Cl)c1)NCCCCCCN1CCCN(C(=O)Nc2cccc(Cl)c2)CC1
